# High-throughput results deposited in PubChem by National Center for Advancing Translational Sciences (NCATS).
# BAZ2B inh: qHTS Assay for Inhibitors of BAZ2B; AlphaScreen BAZ2B-H3K14Ac peptide displacement; Potency, µM (top dose mostly 114 µM), most hits filed as inhibitors; 4.4% of 360,000 active; AID 504333, 2011; also: nearly all actives have a fitted effect of over 60% in size
#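 Inhibition is scored as reduced AlphaScreen emission. The BAZ2B/b-H3(5-23)K14Ac complex (50 nM each) in PBS pH 7.4, 0.01% Tween-20 meets compound (up to 110 uM) for 30 min at RT before bead addition.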
# PLK1 PBD inh: qHTS for Inhibitors of PLK1-PDB (polo-like kinase 1 - polo-box domain): Primary Screen; Serine/threonine-protein kinase PLK1 (Homo sapiens), P53350; Plk1 PBD binding of FITC phosphopeptide, fluorescence polarization; Potency, µM, hits mostly inhibitors; 2.8% of 360,000 active; also: series mostly up to about 57 µM; nearly all actives have a fitted effect of over 65% in size
# JMJD2A Tudor: qHTS Assay for Inhibitors of JMJD2A-Tudor Domain. 4.4% of 390,000 active. Potency, µM (highest dose often 114 µM), hits mostly inhibitors. Lysine-specific demethylase 4A (Homo sapiens), O75164. AlphaScreen JMJD2A-Tudor / H3K4me3 peptide binding; also: nearly all actives have a fitted effect of over 50% in size
# PI5P4Ka inh: qHTS for Inhibitors of phosphatidylinositol 5-phosphate 4-kinase (PI5P4K) | PI5P4Kalpha enzyme, ADP-Glo luminescence, 60 min; stronger effect = lower value | max response, % | 1.2% of 330,000 active | AID 652105, 2013; active = max response of -50% or lower; inconclusive = between -30% and -50%; inactive = -30% or higher; also: value at the top dose of about 77 µM
#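 Reactions run in 0.038 M HEPES pH 7.4, 0.28 mM EGTA, 0.1% CHAPS and 5% DMSO, with PI5P4Kalpha, substrate, compound and 5 microM ATP final, one hour at room temperature. Readout is ADP-Glo luminescence.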
# HP1b binding inh: HTS for Inhibitors of HP1-beta Chromodomain Interactions with Methylated Histone Tails. AID 540317, 2011. 0.56% of 390,000 active. Chromobox protein homolog 1 (Homo sapiens), P83916. Potency, µM (highest dose often 114 µM), usual class: inhibitors. AlphaScreen HP1-beta / biotin-H3K9me3 peptide binding; also: nearly all actives have a fitted effect of over 70% in size
#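 HP1-beta protein (50 nM final) preincubated 30 min at room temperature with biotinylated H3(1-18)K9me3 peptide (50 nM) in PBS pH 7.4, 0.01% Tween-20, then compound added for 30 min. AlphaScreen streptavidin donor/nickel chelate acceptor beads (10 ug/mL final), 30 min dark, luminescence read.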
# GCN5L2 inh: qHTS Assay for Inhibitors of GCN5L2; GCN5L2 HAT assay, ThioGlo1 CoA-SH fluorescence; 0.21% of 390,000 active; Histone acetyltransferase KAT2A (Homo sapiens), Q92830; AID 504327, 2011; Potency, µM (titrated, usually from 58.9 µM), actives largely listed as inhibitors
#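 Enzyme at 20nM final was mixed with library compounds for 15 min at room temperature. Peptide H3(1-25) at 75uM, acetyl-CoA at 70uM and ThioGlo1 at 50uM were then added. Plates were read immediately and after 20 min (Ex340nm/Em540nm).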
# A number is an active result; 0 = inactive; ? = inconclusive; - = not tested or not shown; ! = a repeat was not active; [ ] = remark or other dose. Rows were chosen to be rich in hits. Some 7% of all compounds tested hit in one or more screens of this group. Unless noted, calls follow the shape of the dose curve; as a rule, active = well fitted curve in the direction sought with a large enough effect; inconclusive = small, poorly fitted or top-dose-only effect, or another doubt; inactive = no such curve, though single readings can be large; an effect the other way counts as inactive or inconclusive.
SMILES,BAZ2B inh,PLK1 PBD inh,JMJD2A Tudor,PI5P4Ka inh,HP1b binding inh,GCN5L2 inh
CC1=CC(C)(C)Nc2ccc(OC(=O)C(C)N3C(=O)c4ccccc4C3=O)cc21 (stereo not drawn),22µM,0,?,0,?,0
C=CCn1c(SCC(=O)c2ccc(NS(=O)(=O)c3ccccc3)cc2)nnc1-c1cccs1,0,0,31.6µM,-,0,0
CCOP(=O)(OCC)C(C)(C)NC(=O)c1cc([N+](=O)[O-])cc([N+](=O)[O-])c1,0,0,0,-,0,?
C=CCOc1ccc(CNc2ccc3[nH]c(=O)[nH]c3c2)cc1OC,0,0,0,?,0,0
C=CCOc1c(Br)cc(/C=C2/C(=O)ON=C2C)cc1OC,?,4.7µM,20µM,0,0,0
N#CC1=C(N)C(C#N)(C#N)C2(CCC3(CC2)OCCO3)C2CC3(CC=C12)OCCO3 (stereo not drawn),100µM,0,0,-,0,0
C#CCOc1c(Cl)cc(/C=N/NC(N)=S)cc1OCC,0,0,0,0,0,0
C#CCOCCOCCOCCNc1nc(N2CCN(C(=O)[C@H](CCCN=C(N)N)n3cc(C(N)[C@@H](C)CC)nn3)CC2)nc(N2CCN(C(=O)[C@H](CCC(=O)O)n3cc([C@@H](N)[C@H](C)CC)nn3)CC2)n1 (stereo partly drawn),-,0,?,0,0,0
Cc1ccc(Cl)cc1NC1=C/C(=N\S(=O)(=O)c2cccs2)c2ccccc2C1=O,10µM,?,2.82µM,?,3.98µM!,0[0.501 µM]
NC(=O)c1ccc(NC(=O)COc2coc(CN3CCc4ccccc4C3)cc2=O)cc1,?,0,0,0,0,0
CN(CCc1ccccc1)C(=O)c1cc(COc2ccc(F)cc2Cl)on1,0,0,0,0,0,0
CC(=O)OCC(=O)Nc1ccc(N=Nc2ccccc2)cc1,?,0,?,0,0,0
Cc1ccc(NC2=C/C(=N\S(=O)(=O)c3cccs3)c3ccccc3C2=O)c(C)c1,3.55µM,0,4.47µM,0,5.62µM,0
C/C(=C\c1ccccc1)CN1CCN(c2cccc(Cl)c2)CC1,0,0,0,-,0,0
C=CCN1C=C2C(=O)C(C)(OC(=O)c3cccs3)C(=O)C=C2C=C1CCCC(=O)OC (stereo not drawn),79.4µM,0,0,0,0,0
CC(OC(=O)c1cccc(-n2cnnn2)c1)C(=O)NCc1ccccc1 (stereo not drawn),0,0,0,0,0,0
Cc1nn2c(=O)cc(COC(=O)Cc3ccccc3)nc2s1,0,-,0,-,0,0
CCOC(=O)c1c(C)oc2nc(C)nc(NCc3ccc(OC)cc3)c12,0,-,0,-,0,0
COc1ccc(-c2nn(-c3ccccc3)cc2C2CC(c3cccs3)=NN2C(=O)CCCC(=O)O)cc1 (stereo not drawn),79µM,0,0,0,0,0
COc1ccc2c(c1)CC/C(=C/c1ccco1)C2=O,35µM,0,0,0,?,0
COc1cccc(NC(=S)/C(=C(\[O-])c2ccc([N+](=O)[O-])cc2)[n+]2ccccc2)c1,50µM,7.5µM,0[11.4 µM],0,0,0
O=[N+]([O-])c1ccc(-n2nnnc2-c2ccccc2)cc1,0,11µM,?,0,0,0
Cc1ccc(CNC(=O)c2cn(C3CCCC3)c(=O)c3c2c2ccccc2n3C)o1,56.2µM,-,-,-,-,-
CCC(=O)Nc1sc2c(c1C(N)=O)CCN(C(C)=O)C2,0,0,0,0,0,0
COCCn1ccc2c(OCC(=O)Nc3cccc(OC)c3)cccc2c1=O,0,-,0,-,0,0
SMILES,BAZ2B inh,PLK1 PBD inh,JMJD2A Tudor,PI5P4Ka inh,HP1b binding inh,GCN5L2 inh
O=C(O)CCN1C(=O)/C(=C\c2ccc(OCc3ccccc3)c(OCc3ccccc3)c2)SC1=S,44.7µM,0,44.7µM,0,?,?
COc1ccc(Nc2ccc3c(c2)=NC2(CCCCC2)[N+]=3[O-])cc1,40µM,0,22µM,0,?,0
COc1cccc(C2C3=C(N=C4SCC(=O)N42)c2ccccc2CC3)c1OC (stereo not drawn),0,0,0,0,0,0
O=C(c1ccc(C(=O)N2CCOCC2)nc1)N1CCOCC1,0,0,40µM,0,0,0
Nc1ccc(CN2CCCCCC2)cc1,0,0,0,0,0,0
COc1ccc(F)cc1S(=O)(=O)Nc1ccc2c(c1)CCCN2C(=O)c1cccs1,0,-,0,-,0,0
Cc1ccc(CS(=O)Cc2ccc(C(=O)NCc3ccc(OC(C)C)cc3)o2)cc1 (stereo not drawn),0,0,0,0,0,0
COc1ccc(/C=C2/SC(=S)N(NS(=O)(=O)c3ccc(C)cc3)C2=O)cc1,40µM,24µM,?,?,?,0
Cc1sc(NC(=O)/C=C/c2ccco2)c(C(=O)O)c1C,?,0,0,0,0,0
CCOc1ccc(C(=O)NCCC(=O)NCCCC(=O)O)cc1,0,0,0,-,0,0
O=C(Nc1ccc(N2CCOCC2)c(S(=O)(=O)Nc2ccc(Cl)cc2)c1)c1cnccn1,?,5.3µM,0,0,?,0
COc1ccc(Cn2c(C(=O)O)c(CNCC(C)c3ccccc3)c3ccc(OC)cc32)cc1 (stereo not drawn),?,-,?,-,0,0
CN1CCCN(C(=O)CC2(CC(=O)O)CCCCC2)CC1,0,0,?,0,0,0
CCc1ccc(S(=O)(=O)/N=C2\C=C(Nc3ccc(O)cc3)C(=O)c3ccccc32)cc1,8.9µM,?,7.1µM,?,10µM,0
Cc1cc(C(F)(F)F)c(C#N)c(N2CCOCC2)n1,0,3.4µM,28µM,?,0,0
CCn1c(SCC(=O)c2ccc(O)c(O)c2)nnc1-c1ccccc1,?,0,?,0,0,0
CCN1C(=O)/C(=C/c2cnn(CC)c2C)SC1=S,0,0,0,0,0,0
COc1ccc(-c2nc3n(c(=O)c2C#N)CCS3)cc1,0,0,0,0,0,0
Cc1ccc(S(=O)(=O)NN2C(=O)/C(=C/c3cccs3)SC2=S)cc1,?,?,?,-59,0,0
CCOc1ccc(C(C)(N)C(=O)O)cc1 (stereo not drawn),0,0,3.5µM,-,0,0
O=C1CC2c3ccccc3C1C1C(=O)N(CCO)C(=O)C21 (stereo not drawn),0,0,0,0,0,0
N#C/C(=C\c1ccc(-c2cc(Cl)ccc2Cl)o1)C(=O)Nc1cccc2ncccc12,-,-,-,-,-,0
